# From the supplement of paper PMC6555819
# Tests used:
# Assay in all cases: PBM binding z-score (relative to random genomic background probes); higher = stronger binding; sequences stand for … in GC…GCGATTGACAGCGTAGAATGAAGG
# [1] = tested on: FXR:RXRa (NR concentration 270 nM, RXRa partner concentration 90 nM)
# Summary of the method: (§1)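 Custom Agilent 4×180K protein-binding microarrays carried double-stranded probes. Their 34-nt variable regions held direct-repeat seeds, single-nucleotide variants, half-site ablations and random human genomic background sequences. Arrays were incubated 1 h with ligand-free nuclear receptor dimers in PBS pH 7.4, 2% milk, 0.02% Triton X-100, 1 mM DTT, 0.2 mg/mL BSA and 0.4 mg/ml salmon testes DNA. Antibodies against each partner (one per run) detected binding, and scanned fluorescence was regression-normalized. Binding z-scores use random background probes as reference.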
# [2] = tested on: LXRa:RXRa (NR concentration 270 nM, RXRa partner concentration 90 nM)
# Summary of the method: as §1
# [3] = tested on: LXRa homodimer (NR concentration 270 nM)
# Summary of the method: as §1
# [4] = tested on: LXRb:RXRa (NR concentration 270 nM, RXRa partner concentration 90 nM)
# Summary of the method: as §1
# [5] = tested on: LXRb homodimer (NR concentration 270 nM)
# Summary of the method: as §1
# [6] = tested on: PPARa:RXRa (NR concentration 270 nM, RXRa partner concentration 90 nM)
# Summary of the method: as §1
# [7] = tested on: PPARg:RXRa (NR concentration 180 nM, RXRa partner concentration 90 nM)
# Summary of the method: as §1
# [8] = tested on: PPARg:RXRa 270nM:90nM, anti-RXR (NR concentration 270 nM, RXRa partner concentration 90 nM)
# Summary of the method: as §1
# [9] = tested on: PPARg:RXRa 30nM:10nM, anti-RXR (NR concentration 30 nM, RXRa partner concentration 10 nM)
# Summary of the method: as §1
# [10] = tested on: PPARg:RXRa 90nM:30nM, anti-RXR (NR concentration 90 nM, RXRa partner concentration 30 nM)
# Summary of the method: as §1
sequence,measurement,setting,value
AATACAGGGTCAACGTAGGCCAGAGTACGCACAG,PBM binding z-score,[1],7.15
same,PBM binding z-score,[2],6.18
same,PBM binding z-score,[3],1.92
same,PBM binding z-score,[4],4.41
same,PBM binding z-score,[5],1.47
same,PBM binding z-score,[6],5.88
same,PBM binding z-score,[7],6.89
same,PBM binding z-score,[8],6.32
same,PBM binding z-score,[9],2.82
same,PBM binding z-score,[10],4.85
CCTACAGGGTCAGCTAGGCCAGAGTAGGGACGGC,PBM binding z-score,[1],4.39
same,PBM binding z-score,[2],2.61
same,PBM binding z-score,[3],-0.714
same,PBM binding z-score,[4],1.7
same,PBM binding z-score,[5],-0.84
same,PBM binding z-score,[6],4.2
same,PBM binding z-score,[7],2.56
same,PBM binding z-score,[8],2.7
same,PBM binding z-score,[9],0.464
same,PBM binding z-score,[10],1.31
GCTTACGGGTCAAAGGTTAGAGCATGAATAGAAT,PBM binding z-score,[1],7.32
same,PBM binding z-score,[2],5.34
same,PBM binding z-score,[3],0.175
same,PBM binding z-score,[4],5.27
same,PBM binding z-score,[5],-0.0451
same,PBM binding z-score,[6],6.73
same,PBM binding z-score,[7],10.6
same,PBM binding z-score,[8],8.89
same,PBM binding z-score,[9],8.08
same,PBM binding z-score,[10],9.45
TCATATAGGTAAACAGGTAAAAGTCCGTAAGTTA,PBM binding z-score,[1],1.11
same,PBM binding z-score,[2],1.14
same,PBM binding z-score,[3],0.519
same,PBM binding z-score,[4],0.863
same,PBM binding z-score,[5],0.214
same,PBM binding z-score,[6],1.98
same,PBM binding z-score,[7],2.49
same,PBM binding z-score,[8],3.29
same,PBM binding z-score,[9],4.26
same,PBM binding z-score,[10],3.85
CCGACTGGGGCAGATAGGTTACCATACCATCCGG,PBM binding z-score,[1],-0.431
same,PBM binding z-score,[2],-0.25
same,PBM binding z-score,[3],0.171
same,PBM binding z-score,[4],-0.154
same,PBM binding z-score,[5],-1.16
same,PBM binding z-score,[6],0.179
same,PBM binding z-score,[7],0.914
same,PBM binding z-score,[8],0.44
same,PBM binding z-score,[9],-0.164
same,PBM binding z-score,[10],-0.0542
CACGAAAGGTCGTGCTCAGGTGAGTATACCAAAC,PBM binding z-score,[1],5.58
same,PBM binding z-score,[2],4.3
same,PBM binding z-score,[3],0.166
same,PBM binding z-score,[4],3.44
same,PBM binding z-score,[5],0.848
same,PBM binding z-score,[6],4.88
same,PBM binding z-score,[7],3.14
same,PBM binding z-score,[8],3.97
same,PBM binding z-score,[9],1.14
same,PBM binding z-score,[10],2.72
TCTAGTAGGTTACCAATGGGGCATTCAGCTTTCT,PBM binding z-score,[1],0.412
same,PBM binding z-score,[2],1.74
same,PBM binding z-score,[3],-0.049
same,PBM binding z-score,[4],1.37
same,PBM binding z-score,[5],0.0938
same,PBM binding z-score,[6],2.14
same,PBM binding z-score,[7],2.38
same,PBM binding z-score,[8],2.93
same,PBM binding z-score,[9],3.2
same,PBM binding z-score,[10],2.81
GGAACGAGGGCAAGTTGATAGCGGAGTTTGATGG,PBM binding z-score,[1],0.772
same,PBM binding z-score,[2],0.00493
same,PBM binding z-score,[3],-0.352
same,PBM binding z-score,[4],0.246
same,PBM binding z-score,[5],-0.525
same,PBM binding z-score,[6],1.7
same,PBM binding z-score,[7],0.963
same,PBM binding z-score,[8],1.16
same,PBM binding z-score,[9],0.00794
same,PBM binding z-score,[10],0.229
CAAACTAGCTCAAGGTCAAAGTCGGTTTGTGCCA,PBM binding z-score,[1],4.51
same,PBM binding z-score,[2],5.18
same,PBM binding z-score,[3],5.93
same,PBM binding z-score,[4],4.13
same,PBM binding z-score,[5],1.45
same,PBM binding z-score,[6],4.17
same,PBM binding z-score,[7],1.21
same,PBM binding z-score,[8],2.95
same,PBM binding z-score,[9],0.947
same,PBM binding z-score,[10],2.05
CCGACTGGGCCAAAGGTCATTGATTCCAATGCTC,PBM binding z-score,[1],4.37
same,PBM binding z-score,[2],4.94
same,PBM binding z-score,[3],3.7
same,PBM binding z-score,[4],4.49
same,PBM binding z-score,[5],0.0732
same,PBM binding z-score,[6],6.09
same,PBM binding z-score,[7],11
same,PBM binding z-score,[8],10
same,PBM binding z-score,[9],8.79
same,PBM binding z-score,[10],12.1
CCTTACGGGTCGCTCCAGGTTATAGCATCGGAGT,PBM binding z-score,[1],1.38
same,PBM binding z-score,[2],2.13
same,PBM binding z-score,[3],-0.172
same,PBM binding z-score,[4],0.57
same,PBM binding z-score,[5],-0.524
same,PBM binding z-score,[6],1.24
same,PBM binding z-score,[7],0.136
same,PBM binding z-score,[8],0.211
same,PBM binding z-score,[9],-0.551
same,PBM binding z-score,[10],-0.391
CATACAGGGTCAGCTAGGCCACAGTAGGGACGGC,PBM binding z-score,[1],4.61
same,PBM binding z-score,[2],3.07
same,PBM binding z-score,[3],-0.102
same,PBM binding z-score,[4],2.31
same,PBM binding z-score,[5],0.444
same,PBM binding z-score,[6],4.29
same,PBM binding z-score,[7],3.75
same,PBM binding z-score,[8],3.32
same,PBM binding z-score,[9],0.994
same,PBM binding z-score,[10],2.01
ATCTCTAGGTAACAAGTTCAGTGGAAGAGAGGAC,PBM binding z-score,[1],0.589
same,PBM binding z-score,[2],0.744
same,PBM binding z-score,[3],0.58
same,PBM binding z-score,[4],0.666
same,PBM binding z-score,[5],0.823
same,PBM binding z-score,[6],1.47
same,PBM binding z-score,[7],1.7
same,PBM binding z-score,[8],1.79
same,PBM binding z-score,[9],0.967
same,PBM binding z-score,[10],1.71
CCTACGGGGCCAAAAAGGTCATTGATGCCGATAA,PBM binding z-score,[1],3.94
same,PBM binding z-score,[2],4.35
same,PBM binding z-score,[3],2.76
same,PBM binding z-score,[4],4.36
same,PBM binding z-score,[5],0.0213
same,PBM binding z-score,[6],4.67
same,PBM binding z-score,[7],1.63
same,PBM binding z-score,[8],2.97
same,PBM binding z-score,[9],0.7
same,PBM binding z-score,[10],1.77
ATCTCTAGGTAGAGTTCAGTGAAAGATCGATAGA,PBM binding z-score,[1],0.805
same,PBM binding z-score,[2],1.62
same,PBM binding z-score,[3],1.28
same,PBM binding z-score,[4],1.2
same,PBM binding z-score,[5],0.516
same,PBM binding z-score,[6],1.78
same,PBM binding z-score,[7],1.1
same,PBM binding z-score,[8],2.33
same,PBM binding z-score,[9],0.898
same,PBM binding z-score,[10],1.93
TCTAGTAGTTGAAGGGCAACCGACGAGTCCGTTT,PBM binding z-score,[1],0.63
same,PBM binding z-score,[2],0.618
same,PBM binding z-score,[3],-0.0916
same,PBM binding z-score,[4],0.268
same,PBM binding z-score,[5],-0.134
same,PBM binding z-score,[6],0.455
same,PBM binding z-score,[7],-0.018
same,PBM binding z-score,[8],1.65
same,PBM binding z-score,[9],2.83
same,PBM binding z-score,[10],2.22
ATCGAAAGCTCGTGAGGTGAGTATACAGAAAGGC,PBM binding z-score,[1],-0.207
same,PBM binding z-score,[2],-0.537
same,PBM binding z-score,[3],-0.718
same,PBM binding z-score,[4],-0.546
same,PBM binding z-score,[5],-0.682
same,PBM binding z-score,[6],-0.128
same,PBM binding z-score,[7],0.416
same,PBM binding z-score,[8],0.00274
same,PBM binding z-score,[9],0.112
same,PBM binding z-score,[10],-0.368
ACTAGTTGGTCAGCTTAGGTCACACACAATTCGG,PBM binding z-score,[1],1.75
same,PBM binding z-score,[2],1.6
same,PBM binding z-score,[3],1.42
same,PBM binding z-score,[4],1.82
same,PBM binding z-score,[5],0.877
same,PBM binding z-score,[6],1.97
same,PBM binding z-score,[7],1.07
same,PBM binding z-score,[8],1.05
same,PBM binding z-score,[9],0.166
same,PBM binding z-score,[10],0.931
CAAACTAGGTCAAAGGTCAAAGGCGAGCCAACCA,PBM binding z-score,[1],8.49
same,PBM binding z-score,[2],7.21
same,PBM binding z-score,[3],4.91
same,PBM binding z-score,[4],7.14
same,PBM binding z-score,[5],2.68
same,PBM binding z-score,[6],7.65
same,PBM binding z-score,[7],14.2
same,PBM binding z-score,[8],11.5
same,PBM binding z-score,[9],14.7
same,PBM binding z-score,[10],13.9
TTACCAAGGTGAGCTGAGTTCGTTGATCCAACTC,PBM binding z-score,[1],0.596
same,PBM binding z-score,[2],0.237
same,PBM binding z-score,[3],-0.394
same,PBM binding z-score,[4],-0.0256
same,PBM binding z-score,[5],-1.28
same,PBM binding z-score,[6],0.596
same,PBM binding z-score,[7],-0.321
same,PBM binding z-score,[8],0.146
same,PBM binding z-score,[9],-0.237
same,PBM binding z-score,[10],0.19
ATCGAAAGATCGTGAGGTGAGTATACAGAAAGGC,PBM binding z-score,[1],0.0329
same,PBM binding z-score,[2],-0.211
same,PBM binding z-score,[3],0.0924
same,PBM binding z-score,[4],-0.208
same,PBM binding z-score,[5],-0.374
same,PBM binding z-score,[6],0.327
same,PBM binding z-score,[7],0.669
same,PBM binding z-score,[8],-0.00875
same,PBM binding z-score,[9],0.225
same,PBM binding z-score,[10],0.106
GATACAGGGTCAAGGGCAGAGTACGCGTATTGAT,PBM binding z-score,[1],6.94
same,PBM binding z-score,[2],4.74
same,PBM binding z-score,[3],0.422
same,PBM binding z-score,[4],4.1
same,PBM binding z-score,[5],0.257
same,PBM binding z-score,[6],5.92
same,PBM binding z-score,[7],6.21
same,PBM binding z-score,[8],5.97
same,PBM binding z-score,[9],2.9
same,PBM binding z-score,[10],4.69
CGAACTAGGTCATCCAGGACAGAGAATACATTGA,PBM binding z-score,[1],4.18
same,PBM binding z-score,[2],2.74
same,PBM binding z-score,[3],0.462
same,PBM binding z-score,[4],2.08
same,PBM binding z-score,[5],0.0984
same,PBM binding z-score,[6],4.79
same,PBM binding z-score,[7],7.72
same,PBM binding z-score,[8],6.45
same,PBM binding z-score,[9],3.83
same,PBM binding z-score,[10],5.81
TCGAGTAGGTTAGGGGCGTTCAGAATGGCGTCGA,PBM binding z-score,[1],0.341
same,PBM binding z-score,[2],0.362
same,PBM binding z-score,[3],-0.22
same,PBM binding z-score,[4],0.565
same,PBM binding z-score,[5],-0.227
same,PBM binding z-score,[6],0.892
same,PBM binding z-score,[7],0.197
same,PBM binding z-score,[8],1.54
same,PBM binding z-score,[9],0.846
same,PBM binding z-score,[10],1.56
